High-throughput results deposited in PubChem BioAssay by several laboratories.
NRP1-CendR mod: modulators of CendR peptide binding to human neuropilin-1. O14786. FAM-RPARPAR peptide binding to NRP-1, fluorescence polarization. inhibition, % at 25 µM. 360,000 compounds, 0.85% hits. AID 602438;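 active = inhibition or corrected inhibition above about 18%, plus a signal ratio from 0.5 to 1.5, limit read from the data, passing the limit was not always enough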
A3A deaminase: inhibitors of human APOBEC3A DNA deaminase; recombinant A3A, FAM/TAMRA ssDNA deamination fluorescence; inhibition, % at 20 µM; 330,000 compounds, 0.41% hits; AID 493011;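 active = at least 40% inhibition at 20 µM here, with at most 30% in a related deaminase screen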;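 also: plate controls were A3A with DMSO for no effect and wells lacking A3A enzyme for full effect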
ADAM17 inh: inhibitors of human ADAM17. P78536. inhibition, % at 6.95 µM. 370,000 compounds, 0.83% hits. recombinant ADAM17, EDANS/DABCYL FRET peptide cleavage;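 active = inhibition above the mean of compounds lying between control limits plus 3 SD, set per campaign, cut at about 8.5% in these data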;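 also: 0% = DMSO-only wells as the low control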
APOBEC3G inh: blocks human APOBEC3G single-stranded DNA deamination; Q9HC16; recombinant A3G, ssDNA deamination FAM/TAMRA fluorescence; inhibition, % at 20 µM; 330,000 compounds, 0.28% hits; AID 493012;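 active = inhibition of at least 40% at 20 µM, with no more than 30% in the related APOBEC3A deaminase screen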;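 also: plate controls were DMSO wells with A3G for no effect and wells lacking A3G enzyme for full effect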
ADAM10 inh: inhibitors of human ADAM10. O14672. 370,000 compounds, 0.62% hits. recombinant ADAM10, EDANS/DABCYL FRET peptide cleavage, 3 h. AID 720582. inhibition, % at 7 µM;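 active = inhibition above a per-campaign cutoff equal to the mean of compounds falling between control-based bounds plus 3 SD, cut at about 20% in these data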;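 also: 0% = DMSO wells while the 100% control is not disclosed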
A3A conf: APOBEC3A (human) deaminase inhibition, confirmed. shares compounds with A3A deaminase. recombinant A3A, ssDNA deaminase UDG fluorescence assay. inhibition, % at 20 µM. 1,400 compounds, 63% hits. AID 493151;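 active = inhibition reaching a set limit, 80% of the first screen's cutoff, at 20 µM in any replicate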;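 also: plate controls were DMSO wells with A3A for no effect and wells lacking A3A enzyme for full effect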
UDG ctr A3A: UDG inhibition in APOBEC3A counter-screen; shares compounds with A3A deaminase; UDG counterscreen, FAM/TAMRA uracil oligo fluorescence; inhibition, % at 20 µM; 1,000 tested, under 10 active; call rule not given here
The depositor's hits bear a star; i = inactive; . = no result shown. A selection: hits, their analogues and other compounds. The true share with any hit is near 2.4%.

SMILES	NRP1-CendR mod	A3A deaminase	ADAM17 inh	APOBEC3G inh	ADAM10 inh	A3A conf	UDG ctr A3A
CN1CCCCC(NC(=O)c2cccc(C(F)(F)F)c2)C1=O (stereo not given)	.	.	-3.9	.	-7.5	.	.
Cc1nc2ccc(S(=O)(=O)NCC(=O)NC(C)c3ccccc3)cc2s1 (stereo not given)	13.6	-0.9	-3.4	-5.9	-3.1	.	.
Cc1c(C(=O)OCC[N+]2(C)CCCCC2)oc2ccccc12	47.8*	76.7*	-2.8	14.8	-2.4	76.9*	4.5
CCN(CC)c1ccc2nc3ccccc3[n+](CC)c2c1	15.6	78.7*	.	22.9	.	81.9*	2.6
Cc1cc2c(nc1C)CCCN2S(=O)(=O)c1ccc(C(F)(F)F)cc1	.	.	-4.2	.	-3.7	.	.
O=C(CSc1ncn(-c2ccccc2)n1)Nc1ccc2c(c1)OCO2	-5.7	46.3*	-2.8	12.0	8.6	11.2	.
CCN1C(=NCC(C)C)N[C@@H](c2cccc(C(F)(F)F)c2)C(C(=O)OC)=C1C	-3.5	59.2*	-3.4	10.0	1.5	61.3*	.
C=CCN=C1N[C@@H](c2ccccc2)C(C(=O)OC)=C(C)N1CC	21.9	66.0*	.	23.4	.	58.4*	1.5
CCCCCCN1CCN(C2CN(Cc3cn(Cc4cccc(Cl)c4)nn3)S(=O)(=O)C2)CC1 (stereo not given)	6.6	.	-2.8	.	-6.1	.	.
CC(Nc1ccc(Br)cc1)C(=O)N/N=C/c1ccccc1OCc1ccccc1 (stereo not given)	22.6	-2.3	-0.7	-4.3	1.2	.	.
O=c1[nH]c(C2C3CC4CC(C3)CC2C4)nc2ccccc12 (stereo not given)	-4.4	49.0*	1.8	-4.2	-5.1	-9.5	-2.1
CCC[n+]1c2ccccc2cc2ccccc21	8.5	47.1*	-267.1	12.4	i	41.9*	-2.3
C[C@@H]1COc2cc(N3CCOCC3)ccc2S(=O)(=O)N1	.	.	0.9	.	1.1	.	.
CS(=O)(=O)c1ccc(-c2csc(C(O)(c3ccccc3)C(F)(F)F)n2)cc1 (stereo not given)	-2.7	.	5.2	.	10.3	.	.
Cn1c(SCC(=O)Nc2ccc3c(c2)oc2ccccc23)nnc1-c1ccccc1	-14.5	46.0*	-1.7	18.2	3.4	60.2*	2.7
CCc1cccc(C)c1NC(=O)c1cc(=O)[nH]c2ccc(S(=O)(=O)N3CCOCC3)cc12	5.6	42.7*	-0.3	3.1	-7.7	34.6*	-2.5
CCCCC1CCC(C(=O)OC(C)C(=O)Nc2ccc(NC(C)=O)cc2)CC1 (stereo not given)	-5.9	49.0*	3.4	16.0	10.1	5.4	.
CC(C)C[C@@H]1COc2cc(Br)ccc2S(=O)(=O)N1Cc1cn(Cc2ccc(Cl)cc2)nn1	.	.	1.4	.	7.1	.	.
C[C@H]1[C@@H](OC(=O)N2CCOCC2)CC[C@@]23CCCN2C(=O)CCC[C@@H]13	.	.	-0.9	.	3.3	.	.
CCCCCCc1ccc(NC(=O)[C@@H]2CC=C[C@@H]3CCN(Cc4ccccc4)C(=O)[C@@H]32)cc1	.	.	1.7	.	4.6	.	.
Cc1nc2ccc(NC(=O)c3cc(Cl)ccn3)cc2s1	-23.4	49.3*	1.4	-2.1	1.7	23.2	0.0
C[N+]1=C2CCCCCN2C(O)(c2ccccc2)C1 (stereo not given)	2.7	69.4*	-0.2	18.9	16.0	71.6*	0.5
CCOC(=O)Nc1ccc2c(c1)N(C(=O)CCN(C)C)c1ccccc1CC2	1.5	6.9	1.9	0.8	-3.6	.	.
O=C(CN1CCCCCC1)NCC1CCCO1 (stereo not given)	-0.4	-0.6	-0.7	-5.6	-1.2	.	.
O=C(NC1CCCCC1)N1CCC(c2nc3ccc(Cl)cc3[nH]2)CC1	-2.1	40.0*	-2.7	-2.8	1.1	0.2	-1.4
SMILES	NRP1-CendR mod	A3A deaminase	ADAM17 inh	APOBEC3G inh	ADAM10 inh	A3A conf	UDG ctr A3A
CC(C)C(=O)N1CCN(c2ccc(NC(=O)c3cccs3)cc2)CC1	13.7	-1.2	1.9	0.2	2.8	.	.
CSc1ccccc1NC(=O)CN(C)CC(=O)c1[nH]c(C)c(C(C)=O)c1C	-5.6	67.8*	-4.8	19.5	-15.2	50.2*	-0.6
CCOCc1cnc(C)nc1NCC(=O)c1c(C)[nH]c2ccc(OC)cc12	3.2	54.9*	-3.8	21.2	-0.8	79.8*	2.0
COc1ccc2nc(NC(=O)Cn3cnc4ccccc4c3=O)sc2c1	-23.8	43.4*	-4.2	12.3	-4.4	2.9	.
CC(=O)c1cc(-c2cc3ccccc3o2)c(=O)n2c1CCC2	.	.	-6.9	.	-25.2	.	.
c1ccc(Nc2ncnc3sc4c(c23)CCC4)cc1	-5.9	-0.6	0.1	-4.7	8.8	.	.
CC1(C)CC(N2CCCC2)=CC(=[N+]2CCCC2)C1	-7.3	65.9*	-0.6	22.1	14.1	71.8*	1.6
CCc1nnc(NC(=O)CCC(=O)N2CCCC2)s1	-3.5	-2.6	-5.1	-5.5	-0.5	.	.
CCC[C@H]1[C@@H](N(C)CC2CCCCC2)CC[C@@]23CCCN2C(=O)CCC[C@@H]13	.	.	-0.9	.	1.8	.	.
C=CCn1c(NC(=O)c2ccc(C)cc2)c(C#N)sc1=N	-2.1	56.3*	-0.7	24.1	-24.4	70.7*	0.6
C=CCNC(=O)C1CCN(c2cncnc2)CC1	.	.	-5.9	.	-17.1	.	.
O=[N+]([O-])c1ccc(C(O)C[n+]2ccccc2)cc1 (stereo not given)	18.0	91.5*	.	18.7	.	70.7*	-2.3
Oc1ccc(C[C@@H]2CNCCN2CCC23CC4CC(CC(C4)C2)C3)cc1	2.3	3.7	1.0	4.6	-2.0	.	.
O=C(NCc1ccc(C(=O)N2CCCC2)cc1)c1cccc(Br)c1	.	.	-0.5	.	1.4	.	.
O=C(NCc1ccccc1)C1=C[C@@H](c2ccccc2)C[C@@H](OCc2ccc(CO)cc2)O1	-13.1	4.0	-4.1	0.4	-3.3	.	.
CCOC(=O)[C@@]12CCC3=C1N(CCC3)C(=O)[C@H](CC(=O)NCc1ccc(OC)c(OC)c1)C2	.	.	-9.7	.	-23.1	.	.
COc1ccc(C(=O)Nc2cccc(OC(=O)c3ccc(C)c(C)c3)c2)cc1	-7.8	5.0	6.5	-1.7	11.0	.	.
CC(C)N1C(=O)CC2(CC[N+](C)(CCOC(=O)C(c3ccccc3)c3ccccc3)CC2)C1=O (stereo not given)	17.9	59.8*	-1.3	18.0	-0.1	26.7*	4.8
COc1ccc(N2C[C@@]3(O)CC[C@@H](O)[C@@H](OC)[C@@H]3[C@@](C)(O)[C@@H]2CC=C(C)C)cc1	.	.	-7.3	.	-12.9	.	.
C[N+]1(CCCOC(=O)C2(c3ccccc3)CCCC2)CCOCC1	5.3	85.1*	-3.9	27.9	1.7	69.3*	-2.6
CCC(=O)Nc1cc(C(=O)O)ccc1S(=O)(=O)c1ccc(C)cc1	-15.6	46.6*	-12.2	9.7	-34.3	51.9*	0.3
CCn1c(-c2csc3c2CCCC3)n[nH]c1=S	0.8	-4.4	-5.5	33.6	17.8	.	.
CCCn1nc(NC(=O)COC)c2cc3cc(C)ccc3nc21	1.2	52.7*	.	27.8	.	57.8*	-2.0
